# Legend:
# Assay in all cases: DAPPL (digital affinity profiling via proximity ligation, sequencing); 10 mM Tris-HCl pH 7.5, 50 mM NaCl, 1 mM DTT, 4% glycerol, room temperature, 30 min; GST-TFs on glutathione beads, 16-mer random dsDNA library, 0.1% formaldehyde crosslink after washing; high values mean tight binding
# Settings in all cases: protein: recombinant; tags: N-terminal GST; dsDNA, one strand shown
# FLI1 = molecular target: T1, FLI1 (Homo sapiens, UniProt Q01543 1-452)
# T1 sequence: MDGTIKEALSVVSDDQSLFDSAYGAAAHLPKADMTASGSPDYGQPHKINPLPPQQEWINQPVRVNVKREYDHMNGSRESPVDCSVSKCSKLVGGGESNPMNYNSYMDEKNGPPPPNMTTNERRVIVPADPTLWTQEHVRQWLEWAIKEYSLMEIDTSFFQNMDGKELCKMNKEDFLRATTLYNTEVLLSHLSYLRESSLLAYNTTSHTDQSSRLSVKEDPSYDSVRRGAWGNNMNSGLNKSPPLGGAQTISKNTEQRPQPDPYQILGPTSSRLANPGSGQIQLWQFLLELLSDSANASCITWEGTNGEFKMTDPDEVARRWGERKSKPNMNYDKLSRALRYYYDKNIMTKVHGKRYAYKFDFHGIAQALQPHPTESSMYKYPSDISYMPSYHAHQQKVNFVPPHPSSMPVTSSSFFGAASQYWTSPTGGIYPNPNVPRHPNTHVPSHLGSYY
# Outline: (§1)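 Human transcription factors carrying a GST fusion were produced in yeast, bound to glutathione beads, tagged with DNA barcodes and pooled together with a tag-only sample. Each pool was held with 200 nmole of a random double-stranded 16-mer DNA library in Tris/NaCl/DTT/glycerol buffer for 30 min at room temperature, then washed, crosslinked in 0.1% formaldehyde, proximity-ligated with BsaI/T4 ligase (1 h, 37 °C), PCR-amplified and sequenced on an Illumina NextSeq500. Binding signal is the read frequency of each hexamer for a given factor divided by its frequency in the tag-only sample.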
# ELK1 = molecular target: T2, ELK1 (Homo sapiens, UniProt P19419 1-428)
# T2 sequence: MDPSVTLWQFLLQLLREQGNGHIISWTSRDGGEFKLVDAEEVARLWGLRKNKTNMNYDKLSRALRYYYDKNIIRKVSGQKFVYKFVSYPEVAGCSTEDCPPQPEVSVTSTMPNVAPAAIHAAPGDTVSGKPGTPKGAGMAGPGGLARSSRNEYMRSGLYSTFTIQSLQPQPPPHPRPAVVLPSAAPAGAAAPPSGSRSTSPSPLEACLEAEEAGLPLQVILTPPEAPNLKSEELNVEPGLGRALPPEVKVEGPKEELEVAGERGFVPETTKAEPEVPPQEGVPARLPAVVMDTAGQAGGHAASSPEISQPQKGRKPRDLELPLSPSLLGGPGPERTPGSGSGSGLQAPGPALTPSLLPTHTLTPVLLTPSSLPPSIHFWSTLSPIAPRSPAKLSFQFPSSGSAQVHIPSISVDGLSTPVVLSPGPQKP
# Outline: as §1
# GABPA = molecular target: T3, GABPA (Homo sapiens, UniProt Q06546 1-454)
# T3 sequence: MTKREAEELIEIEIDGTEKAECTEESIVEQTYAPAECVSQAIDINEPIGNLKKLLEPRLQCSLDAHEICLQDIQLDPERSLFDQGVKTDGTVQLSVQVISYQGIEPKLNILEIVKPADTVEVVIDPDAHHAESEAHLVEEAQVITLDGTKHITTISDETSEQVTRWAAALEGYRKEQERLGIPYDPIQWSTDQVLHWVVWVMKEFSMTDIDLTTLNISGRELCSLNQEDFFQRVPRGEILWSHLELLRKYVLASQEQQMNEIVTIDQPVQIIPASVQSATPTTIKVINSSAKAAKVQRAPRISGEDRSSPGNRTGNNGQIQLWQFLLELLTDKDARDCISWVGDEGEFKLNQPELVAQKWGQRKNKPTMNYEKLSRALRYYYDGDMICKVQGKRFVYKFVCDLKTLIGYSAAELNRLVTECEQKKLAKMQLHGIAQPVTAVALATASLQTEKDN
# Outline: as §1
# ERG = molecular target: T4, ERG (Homo sapiens, UniProt P11308 1-479)
# T4 sequence: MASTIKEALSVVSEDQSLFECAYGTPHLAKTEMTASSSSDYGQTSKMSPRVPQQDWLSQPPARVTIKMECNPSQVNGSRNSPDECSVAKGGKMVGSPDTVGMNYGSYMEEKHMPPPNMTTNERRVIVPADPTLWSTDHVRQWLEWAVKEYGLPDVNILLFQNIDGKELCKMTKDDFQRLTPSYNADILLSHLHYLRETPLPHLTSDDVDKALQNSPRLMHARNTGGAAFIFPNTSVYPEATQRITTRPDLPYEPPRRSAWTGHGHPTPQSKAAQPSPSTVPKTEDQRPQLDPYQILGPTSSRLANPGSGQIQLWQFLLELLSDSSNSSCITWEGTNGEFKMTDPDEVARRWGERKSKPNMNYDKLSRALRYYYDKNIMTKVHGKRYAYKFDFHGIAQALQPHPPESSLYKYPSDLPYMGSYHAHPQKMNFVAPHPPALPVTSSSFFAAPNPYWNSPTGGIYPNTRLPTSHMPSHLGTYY
# Outline: as §1
# ELF1 = ELF1 (Homo sapiens, UniProt P32519 1-619)
# Outline: as §1
# EHF = molecular target: T5, EHF (Homo sapiens, UniProt Q9NZC4 1-300)
# T5 sequence: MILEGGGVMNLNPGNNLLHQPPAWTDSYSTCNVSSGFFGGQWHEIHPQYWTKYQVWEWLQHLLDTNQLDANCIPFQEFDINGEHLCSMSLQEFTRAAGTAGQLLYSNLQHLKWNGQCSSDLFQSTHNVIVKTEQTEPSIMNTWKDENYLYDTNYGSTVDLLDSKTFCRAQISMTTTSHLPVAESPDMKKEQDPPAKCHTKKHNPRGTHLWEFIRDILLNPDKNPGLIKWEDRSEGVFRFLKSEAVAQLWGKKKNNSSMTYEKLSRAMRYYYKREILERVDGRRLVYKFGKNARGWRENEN
# Outline: as §1
# SPI1 = SPI1 (Homo sapiens, UniProt P17947 1-270)
# Outline: as §1
# SPIB = SPIB (Homo sapiens, UniProt Q01892 1-262)
# Outline: as §1
# ELK3 = molecular target: T6, ELK3 (Homo sapiens, UniProt P41970 1-407)
# T6 sequence: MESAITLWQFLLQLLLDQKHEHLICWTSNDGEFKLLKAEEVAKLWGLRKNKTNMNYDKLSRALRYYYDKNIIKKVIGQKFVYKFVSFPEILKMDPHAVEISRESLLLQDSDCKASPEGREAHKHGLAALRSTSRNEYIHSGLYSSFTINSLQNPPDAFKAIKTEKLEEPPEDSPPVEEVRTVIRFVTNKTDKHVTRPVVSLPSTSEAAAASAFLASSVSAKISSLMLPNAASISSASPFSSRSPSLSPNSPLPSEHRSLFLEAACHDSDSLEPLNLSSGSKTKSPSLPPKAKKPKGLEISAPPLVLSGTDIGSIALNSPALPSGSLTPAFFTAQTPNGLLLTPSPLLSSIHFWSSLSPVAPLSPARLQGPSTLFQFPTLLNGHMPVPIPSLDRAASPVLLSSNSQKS
# Outline: as §1
# FEV = molecular target: T7, FEV (Homo sapiens, UniProt Q99581 1-238)
# T7 sequence: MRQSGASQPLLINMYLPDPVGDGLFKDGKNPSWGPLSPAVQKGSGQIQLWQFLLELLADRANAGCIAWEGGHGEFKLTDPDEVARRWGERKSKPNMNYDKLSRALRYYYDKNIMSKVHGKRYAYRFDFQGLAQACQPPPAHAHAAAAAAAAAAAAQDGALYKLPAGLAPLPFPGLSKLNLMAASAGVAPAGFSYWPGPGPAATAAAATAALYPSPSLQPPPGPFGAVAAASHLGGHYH
# Outline: as §1
# ETV5 = ETV5 (Homo sapiens, UniProt P41161 1-510)
# Outline: as §1
# SPIC = molecular target: T8, SPIC (Homo sapiens, UniProt Q8N5J4 1-248)
# T8 sequence: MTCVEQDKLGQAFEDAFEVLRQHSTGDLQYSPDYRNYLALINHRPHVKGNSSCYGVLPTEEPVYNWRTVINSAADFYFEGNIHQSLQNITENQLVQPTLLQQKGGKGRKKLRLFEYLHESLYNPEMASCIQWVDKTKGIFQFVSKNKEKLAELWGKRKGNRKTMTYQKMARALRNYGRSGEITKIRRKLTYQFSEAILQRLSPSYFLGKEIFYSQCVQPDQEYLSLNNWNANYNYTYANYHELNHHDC
# Outline: as §1
# ELF4 = ELF4 (Homo sapiens, UniProt Q99607 1-663)
# Outline: as §1
# ELK4 = molecular target: T9, ELK4 (Homo sapiens, UniProt P28324-2 1-405)
# T9 sequence: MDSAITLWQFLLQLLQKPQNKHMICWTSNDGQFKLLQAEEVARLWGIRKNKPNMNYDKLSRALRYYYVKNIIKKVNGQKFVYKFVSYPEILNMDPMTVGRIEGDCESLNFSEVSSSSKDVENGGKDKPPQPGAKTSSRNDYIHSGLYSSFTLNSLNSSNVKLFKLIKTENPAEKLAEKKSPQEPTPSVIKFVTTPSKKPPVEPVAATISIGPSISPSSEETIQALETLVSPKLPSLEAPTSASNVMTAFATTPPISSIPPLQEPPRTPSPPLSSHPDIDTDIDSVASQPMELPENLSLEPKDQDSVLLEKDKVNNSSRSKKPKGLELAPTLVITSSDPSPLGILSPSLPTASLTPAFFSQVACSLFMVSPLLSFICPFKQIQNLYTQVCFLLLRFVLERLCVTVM
# Outline: as §1
# ETV2 = molecular target: T10, ETV2 (Homo sapiens, UniProt O00321 1-342)
# T10 sequence: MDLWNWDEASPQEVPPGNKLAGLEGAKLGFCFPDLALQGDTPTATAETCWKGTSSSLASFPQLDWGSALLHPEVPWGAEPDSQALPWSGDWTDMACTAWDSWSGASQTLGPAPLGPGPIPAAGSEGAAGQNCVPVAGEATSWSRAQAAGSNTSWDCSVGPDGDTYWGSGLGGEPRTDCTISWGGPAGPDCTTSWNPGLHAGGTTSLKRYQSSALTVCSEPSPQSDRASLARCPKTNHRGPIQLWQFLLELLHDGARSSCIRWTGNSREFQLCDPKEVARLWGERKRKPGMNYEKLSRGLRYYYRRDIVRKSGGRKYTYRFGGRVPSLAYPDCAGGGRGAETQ
# Outline: as §1
# ETV1 = ETV1 (Homo sapiens, UniProt P50549 1-477)
# Outline: as §1
# ELF3 = molecular target: T11, ELF3 (Homo sapiens, UniProt P78545 1-371)
# T11 sequence: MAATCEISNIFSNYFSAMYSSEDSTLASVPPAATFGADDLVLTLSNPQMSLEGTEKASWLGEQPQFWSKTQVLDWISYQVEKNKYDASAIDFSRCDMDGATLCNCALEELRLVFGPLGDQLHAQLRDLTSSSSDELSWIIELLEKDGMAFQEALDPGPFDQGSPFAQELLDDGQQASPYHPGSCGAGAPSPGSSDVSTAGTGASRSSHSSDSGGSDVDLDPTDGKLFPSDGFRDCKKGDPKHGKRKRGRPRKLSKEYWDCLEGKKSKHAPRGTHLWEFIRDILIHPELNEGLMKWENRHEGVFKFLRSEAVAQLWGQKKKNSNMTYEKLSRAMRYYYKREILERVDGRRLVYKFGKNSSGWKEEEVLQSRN
# Outline: as §1
# Chain of ETV5 (P41161 whole entry): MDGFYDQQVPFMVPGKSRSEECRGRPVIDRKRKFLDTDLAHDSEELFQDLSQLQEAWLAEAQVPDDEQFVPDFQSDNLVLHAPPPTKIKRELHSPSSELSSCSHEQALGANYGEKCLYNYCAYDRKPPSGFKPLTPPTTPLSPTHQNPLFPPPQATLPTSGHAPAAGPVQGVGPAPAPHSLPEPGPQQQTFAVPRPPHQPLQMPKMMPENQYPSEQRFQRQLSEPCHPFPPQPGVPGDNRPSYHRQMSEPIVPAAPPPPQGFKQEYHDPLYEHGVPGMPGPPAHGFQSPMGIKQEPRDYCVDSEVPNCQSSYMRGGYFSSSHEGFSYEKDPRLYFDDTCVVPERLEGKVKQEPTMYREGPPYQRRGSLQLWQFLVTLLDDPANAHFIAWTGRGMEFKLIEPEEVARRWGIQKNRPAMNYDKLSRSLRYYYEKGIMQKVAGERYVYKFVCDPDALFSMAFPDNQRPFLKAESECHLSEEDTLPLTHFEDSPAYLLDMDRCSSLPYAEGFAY
# Chain of SPIB (Q01892 whole entry): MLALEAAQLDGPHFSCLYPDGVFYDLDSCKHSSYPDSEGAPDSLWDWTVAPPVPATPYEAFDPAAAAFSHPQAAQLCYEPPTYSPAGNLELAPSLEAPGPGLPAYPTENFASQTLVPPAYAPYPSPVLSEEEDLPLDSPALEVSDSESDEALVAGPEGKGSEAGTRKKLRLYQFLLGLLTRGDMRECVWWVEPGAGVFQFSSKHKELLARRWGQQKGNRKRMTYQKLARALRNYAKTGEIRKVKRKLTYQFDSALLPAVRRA
# Chain of ELF1 (P32519 whole entry): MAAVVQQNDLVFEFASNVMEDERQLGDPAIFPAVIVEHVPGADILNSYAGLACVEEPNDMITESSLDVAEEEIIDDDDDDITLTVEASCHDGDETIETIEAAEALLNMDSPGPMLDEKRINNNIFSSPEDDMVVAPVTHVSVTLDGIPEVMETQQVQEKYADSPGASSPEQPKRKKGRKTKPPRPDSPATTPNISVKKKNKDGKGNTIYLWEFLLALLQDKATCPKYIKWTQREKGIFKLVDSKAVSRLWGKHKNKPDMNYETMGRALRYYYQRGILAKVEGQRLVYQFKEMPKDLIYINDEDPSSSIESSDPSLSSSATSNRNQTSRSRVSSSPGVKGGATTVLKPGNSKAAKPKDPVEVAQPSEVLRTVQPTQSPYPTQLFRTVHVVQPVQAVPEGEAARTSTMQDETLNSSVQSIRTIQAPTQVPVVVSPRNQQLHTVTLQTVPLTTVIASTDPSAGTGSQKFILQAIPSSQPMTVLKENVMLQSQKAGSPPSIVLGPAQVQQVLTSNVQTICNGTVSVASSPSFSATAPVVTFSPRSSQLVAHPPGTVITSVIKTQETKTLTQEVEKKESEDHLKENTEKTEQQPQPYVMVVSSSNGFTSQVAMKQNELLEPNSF
# Chain of ELF4 (Q99607 whole entry): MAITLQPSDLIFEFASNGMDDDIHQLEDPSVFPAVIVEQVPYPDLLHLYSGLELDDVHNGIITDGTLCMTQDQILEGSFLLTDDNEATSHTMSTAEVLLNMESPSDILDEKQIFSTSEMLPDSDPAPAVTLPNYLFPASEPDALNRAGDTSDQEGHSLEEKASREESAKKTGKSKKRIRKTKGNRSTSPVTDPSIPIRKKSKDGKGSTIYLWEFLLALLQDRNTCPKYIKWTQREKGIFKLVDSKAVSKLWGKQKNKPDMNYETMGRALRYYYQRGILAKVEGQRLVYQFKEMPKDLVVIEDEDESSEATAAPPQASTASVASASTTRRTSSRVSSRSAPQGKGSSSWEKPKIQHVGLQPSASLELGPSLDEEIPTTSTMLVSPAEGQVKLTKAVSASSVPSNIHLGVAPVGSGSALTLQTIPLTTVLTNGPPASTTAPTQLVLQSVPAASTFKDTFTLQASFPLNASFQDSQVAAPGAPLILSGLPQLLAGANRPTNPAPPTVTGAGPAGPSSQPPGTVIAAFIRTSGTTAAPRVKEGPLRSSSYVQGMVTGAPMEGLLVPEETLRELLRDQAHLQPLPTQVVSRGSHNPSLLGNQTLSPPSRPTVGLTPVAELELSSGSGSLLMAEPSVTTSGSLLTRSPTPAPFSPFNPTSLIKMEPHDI
# Chain of ETV1 (P50549 whole entry): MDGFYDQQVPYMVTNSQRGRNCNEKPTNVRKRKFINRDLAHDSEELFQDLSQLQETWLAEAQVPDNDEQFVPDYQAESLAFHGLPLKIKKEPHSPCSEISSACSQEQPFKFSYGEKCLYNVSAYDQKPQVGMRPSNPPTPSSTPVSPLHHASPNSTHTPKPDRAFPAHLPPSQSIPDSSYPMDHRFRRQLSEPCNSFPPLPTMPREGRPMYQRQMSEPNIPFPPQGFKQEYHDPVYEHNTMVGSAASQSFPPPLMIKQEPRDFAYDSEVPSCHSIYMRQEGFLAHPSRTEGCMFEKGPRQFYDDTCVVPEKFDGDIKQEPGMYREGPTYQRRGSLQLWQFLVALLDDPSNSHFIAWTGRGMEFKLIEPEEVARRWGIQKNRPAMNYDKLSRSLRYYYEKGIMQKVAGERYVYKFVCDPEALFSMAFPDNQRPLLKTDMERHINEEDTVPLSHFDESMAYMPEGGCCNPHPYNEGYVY
Sequence,binding signal (FLI1),binding signal (ELK1),binding signal (GABPA),binding signal (ERG),binding signal (ELF1),binding signal (EHF),binding signal (SPI1),binding signal (SPIB),binding signal (ELK3),binding signal (FEV),binding signal (ETV5),binding signal (SPIC),binding signal (ELF4),binding signal (ELK4),binding signal (ETV2),binding signal (ETV1),binding signal (ELF3)
CCCATG,"1.06 fold enrichment (6-mer frequency, TF over GST control)","1 fold enrichment (6-mer frequency, TF over GST control)","1.22 fold enrichment (6-mer frequency, TF over GST control)","1.19 fold enrichment (6-mer frequency, TF over GST control)","1.15 fold enrichment (6-mer frequency, TF over GST control)","1.11 fold enrichment (6-mer frequency, TF over GST control)","1.14 fold enrichment (6-mer frequency, TF over GST control)","1.15 fold enrichment (6-mer frequency, TF over GST control)","1.13 fold enrichment (6-mer frequency, TF over GST control)","1.06 fold enrichment (6-mer frequency, TF over GST control)","1.09 fold enrichment (6-mer frequency, TF over GST control)","1.02 fold enrichment (6-mer frequency, TF over GST control)","1.12 fold enrichment (6-mer frequency, TF over GST control)","1.18 fold enrichment (6-mer frequency, TF over GST control)","1.02 fold enrichment (6-mer frequency, TF over GST control)","1.01 fold enrichment (6-mer frequency, TF over GST control)",–
AAGTTG,"1.09 fold enrichment (6-mer frequency, TF over GST control)","1.07 fold enrichment (6-mer frequency, TF over GST control)","1.1 fold enrichment (6-mer frequency, TF over GST control)","1.08 fold enrichment (6-mer frequency, TF over GST control)","1.08 fold enrichment (6-mer frequency, TF over GST control)","1.14 fold enrichment (6-mer frequency, TF over GST control)","1.13 fold enrichment (6-mer frequency, TF over GST control)","1.1 fold enrichment (6-mer frequency, TF over GST control)","1.11 fold enrichment (6-mer frequency, TF over GST control)","1.05 fold enrichment (6-mer frequency, TF over GST control)","1.16 fold enrichment (6-mer frequency, TF over GST control)","1.08 fold enrichment (6-mer frequency, TF over GST control)","1.14 fold enrichment (6-mer frequency, TF over GST control)","1.12 fold enrichment (6-mer frequency, TF over GST control)",–,"1.02 fold enrichment (6-mer frequency, TF over GST control)","1.12 fold enrichment (6-mer frequency, TF over GST control)"
